Assay [1] is described as follows: NCI Yeast Anticancer Drug Screen. Data for the rad50 strain (AID 155).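 Note: 0% = growth of vehicle-only cultures of the same strain.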 As to conditions: S. cerevisiae rad50 strain growth inhibition; at 50.0 µM; stronger effect = higher value. In short, it runs like this:
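Genetically altered yeast (DNA repair pathway); compound treatment; growth inhibition vs vehicle ctrl.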

The nature of assay [2]: NCI Yeast Anticancer Drug Screen. Data for the mec2-1 strain (AID 157). As to conditions: S. cerevisiae mec2-1 strain, at 50.0 µM, stronger effect = higher value. An outline of the steps: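 Using mec2-1 yeast: add compound, measure growth, express inhibition versus vehicle-treated cultures.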
The nature of assay [3]: NCI Yeast Anticancer Drug Screen. Data for the sgs1 mgt1 strain (AID 161).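 Note: 0% = growth of cultures given vehicle only.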 As to conditions: S. cerevisiae sgs1 mgt1 strain, at 50.0 µM, stronger effect = higher value. An outline of the steps:
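Compounds are added to genetically altered yeast, and growth is compared with cultures given vehicle alone to give percent inhibition.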

A short description of assay [4]: NCI Yeast Anticancer Drug Screen. Data for the cln2 rad14 strain (AID 165).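 Note: 0% = growth equal to vehicle treated cultures.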 As to conditions: S. cerevisiae cln2 rad14 strain, at 50.0 µM, stronger effect = higher value. An outline of the steps: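 Yeast strain cln2 rad14, bearing defects in cell cycle control and DNA repair, serves as the test system; values reflect growth inhibition compared with vehicle.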
A short description of assay [5]: NCI Yeast Anticancer Drug Screen. Data for the bub3 strain (AID 167). As to conditions: S. cerevisiae bub3 mutant strain, at 50.0 µM, stronger effect = higher value. In short, it runs like this: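 Yeast carrying a defined mutation is treated with each compound, and growth is compared with that of vehicle-exposed cells to give inhibition.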
A short description of assay [6]: NCI Yeast Anticancer Drug Screen. Data for the mlh1 rad18 strain (AID 175). As to conditions: S. cerevisiae mlh1 rad18 strain growth inhibition; at 50.0 µM; stronger effect = higher value. An outline of the steps: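 Steps: expose repair-defective yeast to compound; measure growth; express inhibition against vehicle-treated controls.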

This is part of a sample that, as a whole, favours compounds with a hit. Of some 79,000 tested, about 15% had one in any assay. Values without a mark were called inactive. Calls of active or inactive are those of the source. Cut-off read from the data, not from the text of the source: active = growth inhibition above about 70%; inactive = the rest.

`O=Cc1cc2c(cc1Cl)OCO2`: the growth inhibition was -3.3% in assay [1]; -8.05% in assay [2]; -13.8% in assay [3]; 14.8% in assay [4]; -8.4% in assay [5]; -2% in assay [6].
As for `Clc1ccccc1OCCNC1CC1`, the growth inhibition in assay [1] was 20.7%; in assay [2], -0.1%; in assay [3] it was -10.8%; in assay [4], -45%; in assay [5] it was 4.95%; in assay [6], 1.7%.
Turning to `O=C1NC(=O)c2c(Br)c(Br)c(Br)c(Br)c21`, the growth inhibition is -20.6% in assay [1]; -32.9% in assay [2]; 2.35% in assay [3]; 9.6% in assay [4]; -16.6% in assay [5]; -1.55% in assay [6].
With `CC(C)=CCCc1cc(-c2cc(CCC=C(C)C)nc(N)n2)nc(N)n1`, the growth inhibition in assay [1] was 3.5%; in assay [2], -10.9%; in assay [3], -3.2%; in assay [4], -7.1%; in assay [5], -22.9%; in assay [6], 15.1%.
As for `CC(COc1ccccc1)N(CCCl)Cc1ccccc1` (stereo unspecified), the growth inhibition in assay [1] was 2.7%; in assay [2] it was 10.8%; in assay [3], -1.4%; in assay [4], -43.3%; in assay [5], 38%; in assay [6], 1.8%.
For `c1ccc(CCN(c2ccccc2)c2ccccc2)cc1`, the growth inhibition in assay [1] is 21.1%; in assay [2], -2.4%; in assay [3], -11.2%; in assay [4], 9.8%; in assay [5], 7.55%; in assay [6] it was 1.2%.
Consider `CC(C)C(Br)CCC1=CCC(Br)(Br)C1` (stereo unspecified), for which the growth inhibition in assay [1] was 79.1% (active); in assay [2], 82.2% (active); in assay [3], 88.5% (active); in assay [4], 86.2% (active); in assay [5], 84.7% (active); in assay [6], 90.3% (active).
Turning to `Cc1ccc(C(=O)O)c(O)c1`, the growth inhibition in assay [1] was 11.7%; in assay [2], -1.7%; in assay [3], -14.8%; in assay [4], -13.9%; in assay [5] it was -26%; in assay [6], -2.5%.
Consider `Cn1c(=O)c2c(nc(NCCOC(=S)S)n2C)n(C)c1=O`, for which the growth inhibition in assay [1] is -44.8%; in assay [2] it was 1.8%; in assay [3], -10.3%; in assay [4], 32.5%; in assay [5], 5.3%; in assay [6], 15.9%.
Regarding `CC(=S)NC(O)C(=O)c1ccccc1` (stereo unspecified), the growth inhibition is 9.85% in assay [1]; 12.8% in assay [2]; 45% in assay [3]; 8.6% in assay [4]; 45.2% in assay [5]; 6.45% in assay [6].
For `Cn1c2ccccc2c(=O)c2cc(NC(=O)/C=C/C(=O)Nc3ccc4c(c3)c(=O)c3ccccc3n4C)ccc21`, the growth inhibition is -3.25% in assay [1]; 0.75% in assay [2]; -2.7% in assay [3]; -14.6% in assay [4]; -3.8% in assay [5]; 5.9% in assay [6].
Regarding `CCC(O)(CC)c1ccc2ncccc2c1`, the growth inhibition in assay [1] was 3.6%; in assay [2], 6.05%; in assay [3], 7.7%; in assay [4], -19.1%; in assay [5], -6.65%; in assay [6], 7%.
On to `CCCC(=O)NC(Nc1ccc(S(=O)(=O)Nc2nc(C)cc(C)n2)cc1)(C(F)(F)F)C(F)(F)F`, for which the growth inhibition in assay [1] is -21.6%; in assay [2], -37.9%; in assay [3] it was -21.1%; in assay [4] it was 13.2%; in assay [5], -3.7%; in assay [6], -21.4%.
In the case of `FC(F)(F)C(F)(F)C(F)(F)c1nc(C(F)(F)C(F)(F)C(F)(F)F)nc(C(F)(F)C(F)(F)C(F)(F)F)n1`, the growth inhibition is 22.1% in assay [1]; -1% in assay [2]; 31.5% in assay [3]; 18.6% in assay [4]; 15.1% in assay [5]; 25.6% in assay [6].
Regarding `COc1ccc(N=C(N)N=C(N)N)cc1`, the growth inhibition in assay [1] is -3.3%; in assay [2] it was -2%; in assay [3], -6.9%; in assay [4], 8.2%; in assay [5], -2.65%; in assay [6], 0%.
Regarding `CCOC(=O)/C(O)=C/c1nc2ccccc2nc1C`, the growth inhibition in assay [1] is 18.8%; in assay [2] it was 5.65%; in assay [3] it was 8.9%; in assay [4], -6%; in assay [5], -17.3%; in assay [6], 14.7%.
For `CCOC(=O)C1CCCc2sc(N)c(C#N)c21` (stereo unspecified), the growth inhibition is 1.15% in assay [1]; -13.8% in assay [2]; 4.2% in assay [3]; -28.4% in assay [4]; 3.15% in assay [5]; 0.95% in assay [6].
In the case of `C=C(Cl)COc1ccc(C(=O)c2ccccc2)cc1`, the growth inhibition in assay [1] was -4.5%; in assay [2], -9%; in assay [3], -6.5%; in assay [4] it was -64%; in assay [5], -7.25%; in assay [6] it was -14.9%.
For the molecule `CC(=O)OC1CC2C(CCC3CC(C(C)=O)CCC32C)C2CCC(/C(C)=C/C=C(c3ccccc3)c3ccccc3)C12C` (stereo unspecified), the growth inhibition in assay [1] was 19.6%; in assay [2], 3.1%; in assay [3], 7.35%; in assay [4], -9.4%; in assay [5] it was -3.05%; in assay [6] it was 2.6%.
With `Cc1cccc(I)c1`, the growth inhibition is -21.4% in assay [1]; -24.4% in assay [2]; -4.95% in assay [3]; -2.1% in assay [4]; -2.55% in assay [5]; 17.2% in assay [6].
As to `O=C1c2ccccc2C(=O)N1CC(F)(F)F`, the growth inhibition is -11.9% in assay [1]; -4.75% in assay [2]; -9.5% in assay [3]; 8.25% in assay [4]; 5.6% in assay [5]; -12.3% in assay [6].

For the origin of these results see PubChem BioAssay (NCI).
